# Many of the other results were omitted from the sample, so hits are more common in it than they were.
# GBA activity up: GBA activity enhancers in patient fibroblasts, primary screen, cell-based. AID 784, 2007. actives 0.44% (n = 30,000). activation, % at 10 µM. L444P Gaucher fibroblasts, 4-MU-glucoside fluorescence, 3 days. Lysosomal acid glucosylceramidase (Homo sapiens), P04062; in the data active = activation above about 65%
# Target sequence (P04062 whole entry L483P): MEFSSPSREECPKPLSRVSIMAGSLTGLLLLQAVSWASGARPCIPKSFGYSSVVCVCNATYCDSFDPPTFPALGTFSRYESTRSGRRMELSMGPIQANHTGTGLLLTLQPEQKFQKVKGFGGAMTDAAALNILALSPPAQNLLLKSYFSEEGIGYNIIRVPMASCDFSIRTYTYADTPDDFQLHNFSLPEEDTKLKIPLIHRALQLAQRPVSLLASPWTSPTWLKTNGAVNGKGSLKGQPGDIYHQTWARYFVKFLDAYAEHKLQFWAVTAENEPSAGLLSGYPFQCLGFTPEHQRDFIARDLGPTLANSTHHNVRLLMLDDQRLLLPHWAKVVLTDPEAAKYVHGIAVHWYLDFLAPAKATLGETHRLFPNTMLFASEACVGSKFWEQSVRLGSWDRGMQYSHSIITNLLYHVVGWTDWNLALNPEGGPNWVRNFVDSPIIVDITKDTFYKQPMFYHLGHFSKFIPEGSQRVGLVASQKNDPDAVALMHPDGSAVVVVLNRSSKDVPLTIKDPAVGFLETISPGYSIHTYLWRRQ
# Hits are given with their value; n = inactive.
SMILES,GBA activity up
CC1(C)CC(=O)N(CC(=O)O)c2ccccc2S1,88.5
COc1ccc(S(=O)(=O)C(C#N)c2nc3ccccc3nc2N2CCCCC2)cc1 (stereo not drawn),96.5
O=C(CSc1nnnn1C1CCCCC1)NCc1ccco1,n
Cc1ccc(-n2ncc3c(=O)n(CC(=O)OCc4ccccc4)cnc32)cc1,n
COc1ccc(N2CCN(CC(=O)Nc3cc4c(cc3C(C)=O)OCO4)CC2)cc1,n
O=C(CCS(=O)(=O)c1cccc2nonc12)NCCc1ccccc1,n
Cc1cc2ccccc2c(=O)n1CC(=O)NC1CCCCCC1,n
O=C(Nc1ccc(N2CCN(C(=O)c3ccc(Cl)cc3)CC2)cc1)c1ccc(Br)o1,n
COc1ccccc1CC(=O)NCC1CCCO1 (stereo not drawn),n
CCc1ncc(C(=O)c2ccc(OC)cc2)n1C,n
CC(C)CCn1nnnc1C(c1ccccc1)N1CCC(C(N)=O)CC1 (stereo not drawn),87
C=CCN(C(=O)Cn1nnc2ccccc21)C(C(=O)NCCOC)c1ccc(OC)cc1OC (stereo not drawn),93
Brc1ccc(CSc2nnc(Cc3c[nH]c4ccccc34)o2)cc1,n
COc1ccccc1NC(=O)C1=C(C)Nc2nnnn2C1c1ccncc1 (stereo not drawn),n
COc1ccc(NC(=O)CN2CCN(S(=O)(=O)c3ccc(C(C)C)cc3)CC2)cc1OC,65.8
Cc1ccc(C(=O)c2nocc2C(=O)c2cccs2)cc1,n
CCOC(=O)c1cccc(NC(=O)c2cnc3ccccc3n2)c1,n
CCN=C1SC(CC(=O)Nc2ccccc2)C(=O)N1CC (stereo not drawn),n
Cc1cc(C(=O)N2CCN(c3ccccn3)CC2)no1,n
Cc1ccc(C)n1-c1ccc(C(=O)NCC2CCCO2)cc1 (stereo not drawn),93.2
Cc1ccc2c(c1)N(CC(=O)O)C(=O)CO2,n
Cc1[nH]c(=O)c(C#N)c(C)c1Br,n
Cc1nnc(-n2cnc3ccccc32)c2ccccc12,n
COc1ccc(S(=O)(=O)N(CC(=O)N2CCN(C)CC2)c2ccccc2)cc1OC,n
Cc1ccccc1CN1CCN(CC(=O)NCCCN2CCN(c3ccc(F)cc3)CC2)C1=O,n
SMILES,GBA activity up
COc1ccc(C)cc1NC(=O)CN1CCN(S(=O)(=O)c2ccc(C(C)C)cc2)CC1,n
CN=C1SC(CC(=O)Nc2cccc(C(F)(F)F)c2)C(=O)N1C (stereo not drawn),135.1
COc1cc2c(C(=O)NCCCN3CCN(c4cccc(Cl)c4)CC3)cn(C)c(=O)c2cc1OC,85
O=C1CSc2ccccc2N1Cc1ccc(F)cc1,n
c1ccc2c(c1)CCCn1nnnc1-2,n
CCCn1c(SCC(=O)N2CCCCC2)nnc1-c1ccco1,n
Clc1ccc(C2=Nn3c(nnc3-c3cccnc3)SC2)s1,n
Cc1cc(=O)oc2cc3c(cc12)OCCO3,n
O=C(CCCC(=O)N1CCCc2ccccc21)N1CCCc2ccccc21,n
O=C(CCCNS(=O)(=O)c1cccc2nsnc12)NCc1ccc(Cl)cc1,n
CC(C)c1nc(SCC(=O)N2CCCC2)c2ccccc2n1,n
CCCCN(C)C(=O)CCCCn1c(=O)[nH]c2cc(OCC)c(OCC)cc2c1=O,68.5
CCC(C)(C(=O)NC1CCCC1)N(Cc1cccs1)C(=O)Cc1cccs1 (stereo not drawn),n
CC1=C(C(N)=O)C(c2cccs2)n2nc(-c3cccc(C)c3)nc2N1 (stereo not drawn),90.9
Cc1cc2ccccc2c(=O)n1CC(=O)N1CCN(c2cccc(Cl)c2)CC1,n
CCCCC(=O)N(c1ccc(OCC)cc1)C1C=CS(=O)(=O)C1 (stereo not drawn),n
O=C(CCS(=O)(=O)c1cccc2nonc12)N1CCCc2ccccc21,72
Cc1ccccc1-n1nnnc1SCC(=O)Nc1ccc(S(=O)(=O)N2CCCC2)cc1,n
CC(C)CCNC(=O)CN(C)S(=O)(=O)c1cccc2nsnc12,n
CCCCS(=O)(=O)Nc1ccc(C(=O)NCC2CCCO2)cc1 (stereo not drawn),n
CCCN(CCC)CCCNC(=O)c1cc2cc3ccc(OC)cc3nc2o1,n
CCc1ccc(NC(=O)Cn2c(SC)nc3ccccc32)cc1,82
CCCCCCn1c(CN2CCN(C)CC2)nc2c1c(=O)n(C)c(=O)n2C,n
COc1ccc2cc3cc(C(=O)NCCN4CCN(Cc5ccccc5)CC4)oc3nc2c1,n
CN(C)c1cccc(C(=O)n2cc(C(=O)c3cc(F)ccc3O)cn2)c1,n
SMILES,GBA activity up
COC(=O)c1ccccc1NC(=O)CN(C)S(=O)(=O)c1ccc(OC)cc1,n
CCN1CCN(CCCNC(=O)c2cc3cc4ccc(OC)cc4nc3o2)CC1,94
CCC(C)n1cnc2c(c1=O)c1nc3ccccc3nc1n2Cc1ccc2c(c1)OCO2 (stereo not drawn),83
O=C(Cn1nc(-c2ccccc2)ccc1=O)NCC1COCCO1 (stereo not drawn),n
CN(C(=O)c1ccccc1Cl)c1ccccc1,n
CC(C)(C)N1C(=O)c2ccc(C(=O)O)cc2C1=O,n
Cc1cccc(-n2nc3c(c2NC(=O)c2ccco2)CSC3)c1C,n
COC(=O)c1ccc(NC(=O)CN2CCN(S(=O)(=O)c3cc(Cl)ccc3OC)CC2)cc1,n
CC(C)(C)NC(=O)C(OC(=O)Cn1nnc(-c2ccc(F)cc2)n1)c1ccncc1 (stereo not drawn),n
CCNC(=O)Nc1cc2nc(C)n(Cc3ccc(Br)cc3)c2nc1C,n
COc1ccccc1N1CCN(Cc2nc3ccccc3c(=O)n2CC(C)=O)CC1,n
COc1ccc(S(=O)(=O)N(CC(=O)NCC2CCCO2)c2ccccc2)cc1OC (stereo not drawn),74.6
CCOc1cc2[nH]c(=O)n(CC3CCC(C(=O)NC4CCCCC4)CC3)c(=O)c2cc1OCC (stereo not drawn),n
CC1CCCC(NC(=O)C2CCN(S(=O)(=O)N3CCC4(CC3)OCCO4)CC2)C1C (stereo not drawn),n
CC(C)NS(=O)(=O)c1ccc(OCC(=O)NCc2ccccc2)cc1,n
CCOc1cc2[nH]c(=O)n(CCCCCC(=O)NCc3ccc4c(c3)OCO4)c(=O)c2cc1OCC,n
CC(C)c1ccccc1NC(=O)c1cnccn1,n
O=C(Cc1ccc(Br)cc1)N1CCCCCC1,n
CCOc1ccccc1C1C(C(N)=O)=C(C)Nc2nc(-c3cccc(C)c3)nn21 (stereo not drawn),n
O=C(O)c1ccc2c(c1)C(c1ccccc1)OC2=O (stereo not drawn),78.3
COc1ccc(NC(=O)C2CCCN2c2ccc(OC)c(OC)c2)cc1OC (stereo not drawn),n
CC(=O)Nc1cccc(NC(=O)C2CCCN2C(=O)Nc2cccc(C)c2)c1 (stereo not drawn),n
Cc1c(N(C(=O)c2cc(=O)[nH]c3ccccc23)C(C)C)c(=O)n(-c2ccccc2)n1C,n
CN=C1SC(CC(=O)Nc2sc(C)c(C)c2C(=O)OC)C(=O)N1C (stereo not drawn),n
COc1ccc2cc3cc(C(=O)NCCCN4CCOCC4)oc3nc2c1,n
CCOC(=O)CN1C(=O)CSc2ccccc21,73.1
COc1ccc2cc3cc(C(=O)NCCc4ccc(OC)c(OC)c4)oc3nc2c1,n
Cc1ccc(S(=O)(=O)c2cc3c(=O)n4ccccc4nc3n(CC3CCCO3)c2=N)cc1 (stereo not drawn),n
COc1ccccc1NC(=O)C1=C(C)Nc2ncnn2C1c1ccccc1C (stereo not drawn),n

# Source: PubChem
